Laboratory results reported in ChEMBL document CHEMBL2218924, “A broad activity screen in support of a chemogenomic map for kinase signalling research and drug discovery” (Biochem J, 2013).

Each compound was assayed against Focal adhesion kinase 1 (Homo sapiens) (UniProt Q05397). Conditions: at 10 µM.
Focal adhesion kinase 1 (Homo sapiens), sequence (Q05397 2-1052 limits assumed): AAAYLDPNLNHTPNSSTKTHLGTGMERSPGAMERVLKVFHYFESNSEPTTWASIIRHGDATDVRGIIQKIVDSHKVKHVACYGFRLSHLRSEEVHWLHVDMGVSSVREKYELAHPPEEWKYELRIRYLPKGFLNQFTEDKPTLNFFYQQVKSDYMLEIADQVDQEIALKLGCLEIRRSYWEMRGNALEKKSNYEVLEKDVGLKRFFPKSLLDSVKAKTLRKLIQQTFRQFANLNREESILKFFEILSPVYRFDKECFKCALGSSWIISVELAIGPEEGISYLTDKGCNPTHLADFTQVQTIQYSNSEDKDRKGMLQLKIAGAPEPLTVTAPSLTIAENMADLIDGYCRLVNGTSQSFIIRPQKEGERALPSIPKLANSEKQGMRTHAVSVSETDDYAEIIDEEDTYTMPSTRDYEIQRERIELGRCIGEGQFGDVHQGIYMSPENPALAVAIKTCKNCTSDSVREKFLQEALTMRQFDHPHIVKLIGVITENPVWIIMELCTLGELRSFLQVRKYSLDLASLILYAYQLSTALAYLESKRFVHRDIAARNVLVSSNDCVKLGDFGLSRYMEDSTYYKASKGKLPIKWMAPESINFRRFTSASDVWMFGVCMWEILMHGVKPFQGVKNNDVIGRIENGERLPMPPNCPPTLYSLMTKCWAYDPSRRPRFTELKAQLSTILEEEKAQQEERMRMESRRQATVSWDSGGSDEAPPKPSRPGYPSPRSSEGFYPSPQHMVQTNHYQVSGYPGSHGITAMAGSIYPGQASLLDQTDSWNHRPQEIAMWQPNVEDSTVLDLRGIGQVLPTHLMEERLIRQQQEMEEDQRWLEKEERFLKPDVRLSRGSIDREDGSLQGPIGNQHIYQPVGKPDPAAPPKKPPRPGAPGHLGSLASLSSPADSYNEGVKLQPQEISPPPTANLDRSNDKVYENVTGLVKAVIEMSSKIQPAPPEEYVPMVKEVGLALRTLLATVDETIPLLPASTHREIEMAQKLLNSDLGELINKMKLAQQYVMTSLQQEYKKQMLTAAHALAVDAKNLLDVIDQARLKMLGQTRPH
`O=S(=O)(NCCNC/C=C/c1ccc(Br)cc1)c1cccc2cnccc12` gave a residual activity of 30%.
Compound `Nc1nc(Nc2ccc(S(N)(=O)=O)cc2)nn1C(=O)c1c(F)cccc1F` has a residual activity of 52%.
For `Nc1n[nH]c2nc3ccccc3nc12`, the residual activity was 83%.
Work on `COc1cc2nccc(Oc3ccc(NC(=O)Nc4cc(C)on4)c(Cl)c3)c2cc1OC` yielded a residual activity of 35%.
`CC(C)[C@H](CO)Nc1nc(Nc2cc(N)cc(Cl)c2)c2ncn(C(C)C)c2n1` showed a residual activity of 3%.
In the case of `O=C(O)/C=C/c1cc(Br)c(Br)c(Br)c1Br`, the residual activity is reported as 98%.
`O=C(CCCc1ccc(-c2ccccc2F)cc1)Nc1ccc(O)cc1` gave a residual activity of 112%.
`O=C1Nc2ccccc2/C1=C\c1c(Cl)[nH]c2ccccc12` showed a residual activity of 85%.
For `CCCC(=O)Oc1ccc2[nH]c(C(=O)c3cc4ccccc4[nH]3)cc2c1`, the residual activity was 79%.
`N#C/C(=C1/Nc2ccccc2S1)c1ccnc(NCCc2cccnc2)n1` was tested, and the residual activity was 60%.
With `CC(C)(C)c1nc2c3ccc(F)cc3c3c(=O)[nH]ccc3c2[nH]1` the residual activity was 9%.
`O=C(Nc1nc2ccccc2n1CCN1CCOCC1)c1cccc([N+](=O)[O-])c1` showed a residual activity of 87%.

Each compound was assayed against Fibroblast growth factor receptor 1 (Homo sapiens) (UniProt P11362). Conditions: at 1 µM.
Fibroblast growth factor receptor 1 (Homo sapiens), sequence (P11362 22-822 limits assumed): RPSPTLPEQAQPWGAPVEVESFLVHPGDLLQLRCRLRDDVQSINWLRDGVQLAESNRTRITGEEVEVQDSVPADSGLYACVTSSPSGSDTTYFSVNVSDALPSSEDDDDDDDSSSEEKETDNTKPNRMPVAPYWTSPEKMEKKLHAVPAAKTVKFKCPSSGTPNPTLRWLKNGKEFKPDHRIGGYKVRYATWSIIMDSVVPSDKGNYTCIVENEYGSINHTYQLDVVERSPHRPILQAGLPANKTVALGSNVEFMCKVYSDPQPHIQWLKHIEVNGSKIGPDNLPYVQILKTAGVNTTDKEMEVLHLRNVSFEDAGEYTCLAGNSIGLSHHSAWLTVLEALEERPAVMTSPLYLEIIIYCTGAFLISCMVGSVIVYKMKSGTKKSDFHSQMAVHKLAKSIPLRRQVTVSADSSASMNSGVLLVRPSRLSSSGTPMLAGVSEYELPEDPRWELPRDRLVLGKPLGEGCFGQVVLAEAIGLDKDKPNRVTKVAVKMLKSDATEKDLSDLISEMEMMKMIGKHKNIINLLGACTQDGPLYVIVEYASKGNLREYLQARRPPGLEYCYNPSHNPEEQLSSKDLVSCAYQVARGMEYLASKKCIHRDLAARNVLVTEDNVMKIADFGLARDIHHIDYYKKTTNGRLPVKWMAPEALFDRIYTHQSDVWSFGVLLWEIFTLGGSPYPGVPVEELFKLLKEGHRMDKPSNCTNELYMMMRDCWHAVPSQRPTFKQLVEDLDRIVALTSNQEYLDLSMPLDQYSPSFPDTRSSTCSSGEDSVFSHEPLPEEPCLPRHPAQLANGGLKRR
In the case of `COc1ccc(COc2ccc(Cc3cnc(N)nc3N)cc2OC)cc1`, the residual activity is reported as 112%.
With `COc1ccc(CNC(=O)Nc2ncc([N+](=O)[O-])s2)cc1` the residual activity was 102%.
In the case of `O=C1NC(=O)C(c2cn(CCCO)c3ncccc23)=C1c1cnccn1`, the residual activity is reported as 80%.
Compound `COc1ccc2c(c1)c(C1=C(c3c[nH]c4ccccc34)C(=O)NC1=O)cn2CCCN(C)C` has a residual activity of 38%.
For `N#Cc1c(NC(=O)c2cccc3ccccc23)sc2c1CCCC2`, the residual activity was 128%.
In the case of `O=c1c(-c2ccc(F)cc2)c(-c2ccncc2)[nH]n1-c1ccc(Cl)cc1`, the residual activity is reported as 127%.
`O=C1Cc2c([nH]c3ccc([N+](=O)[O-])cc23)-c2ccccc2N1` was tested, and the residual activity was 74%.
For `Fc1ccc(-c2nc3n(c2-c2ccncc2)CCS3)cc1`, the residual activity was 137%.
Compound `CSc1nc(-c2ccc(F)cc2)c(-c2ccnc(NC(C)c3ccccc3)c2)[nH]1` (configuration not stated) has a residual activity of 126%.

These compounds were tested against Fibroblast growth factor receptor 1 (Homo sapiens) (UniProt P11362). Conditions: at 10 µM.
`O=S(=O)(NCCNC/C=C/c1ccc(Br)cc1)c1cccc2cnccc12` showed a residual activity of 35%.
Compound `O=C(NC(NC(=S)Nc1ccc(F)c([N+](=O)[O-])c1)C(Cl)(Cl)Cl)C(c1ccccc1)c1ccccc1` (configuration not stated) has a residual activity of 59%.
In the case of `COc1ccc(CNC(=O)Nc2ncc([N+](=O)[O-])s2)cc1`, the residual activity is reported as 77%.
`O=S(=O)(c1cccc2cnccc12)N1CCCNCC1` was tested, and the residual activity was 81%.
`O=C1NC(=O)C(c2cn(CCCO)c3ncccc23)=C1c1cnccn1` was tested, and the residual activity was 68%.
`COc1cc2ncnc(Nc3cccc(Cl)c3)c2cc1OC` showed a residual activity of 32%.
In the case of `COc1ccc2c(c1)c(C1=C(c3c[nH]c4ccccc34)C(=O)NC1=O)cn2CCCN(C)C`, the residual activity is reported as 3%.
`N#Cc1c(NC(=O)c2cccc3ccccc23)sc2c1CCCC2` showed a residual activity of 88%.
For `O=c1c(-c2ccc(F)cc2)c(-c2ccncc2)[nH]n1-c1ccc(Cl)cc1`, the residual activity was 40%.
Compound `O=c1cc(N2CCOCC2)oc2c(-c3ccccc3)cccc12` has a residual activity of 81%.
With `O=C1Cc2c([nH]c3ccc([N+](=O)[O-])cc23)-c2ccccc2N1` the residual activity was 59%.
`CN([C@@H](Cc1ccc(OS(=O)(=O)c2cccc3cnccc23)cc1)C(=O)N1CCN(c2ccccc2)CC1)S(=O)(=O)c1cccc2cnccc12` was tested, and the residual activity was 58%.
`CSc1nc(-c2ccc(F)cc2)c(-c2ccnc(NC(C)c3ccccc3)c2)[nH]1` (configuration not stated) gave a residual activity of 53%.

What follows are compounds tested against Fibroblast growth factor receptor 2 (Homo sapiens) (UniProt P21802). Conditions: at 1 µM.
Fibroblast growth factor receptor 2 (Homo sapiens), sequence (P21802 22-821 limits assumed): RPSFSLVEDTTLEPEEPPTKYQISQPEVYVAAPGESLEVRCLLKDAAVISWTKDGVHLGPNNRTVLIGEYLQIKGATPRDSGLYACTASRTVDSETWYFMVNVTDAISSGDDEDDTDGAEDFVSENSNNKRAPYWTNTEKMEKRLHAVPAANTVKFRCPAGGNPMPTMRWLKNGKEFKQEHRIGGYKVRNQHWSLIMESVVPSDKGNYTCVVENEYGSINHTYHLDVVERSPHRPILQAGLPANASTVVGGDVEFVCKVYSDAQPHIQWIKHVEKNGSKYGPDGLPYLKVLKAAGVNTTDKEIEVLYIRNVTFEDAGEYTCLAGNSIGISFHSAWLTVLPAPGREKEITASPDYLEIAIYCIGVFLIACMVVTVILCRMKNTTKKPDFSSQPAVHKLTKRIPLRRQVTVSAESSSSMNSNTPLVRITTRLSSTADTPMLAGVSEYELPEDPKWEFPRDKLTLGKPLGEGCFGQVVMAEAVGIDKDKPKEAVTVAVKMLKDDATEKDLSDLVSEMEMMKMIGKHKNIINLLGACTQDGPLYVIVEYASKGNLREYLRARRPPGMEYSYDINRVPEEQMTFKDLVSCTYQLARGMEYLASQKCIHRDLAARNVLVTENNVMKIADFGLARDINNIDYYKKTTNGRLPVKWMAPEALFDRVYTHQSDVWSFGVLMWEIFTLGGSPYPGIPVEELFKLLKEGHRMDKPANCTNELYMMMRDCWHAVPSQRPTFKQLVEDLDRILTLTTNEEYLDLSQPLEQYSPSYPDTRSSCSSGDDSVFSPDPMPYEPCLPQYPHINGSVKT
With `COc1ccc(COc2ccc(Cc3cnc(N)nc3N)cc2OC)cc1` the residual activity was 112%.
In the case of `Nc1nc(Nc2ccc(S(N)(=O)=O)cc2)nn1C(=O)c1c(F)cccc1F`, the residual activity is reported as 36%.
In the case of `Nc1n[nH]c2nc3ccccc3nc12`, the residual activity is reported as 122%.
`COc1ccc(CNC(=O)Nc2ncc([N+](=O)[O-])s2)cc1` showed a residual activity of 100%.
`COc1cc2nccc(Oc3ccc(NC(=O)Nc4cc(C)on4)c(Cl)c3)c2cc1OC` showed a residual activity of 25%.
For `N#C/C(=C\c1ccc(O)c(O)c1)C(=O)NCc1ccccc1`, the residual activity was 103%.
With `O=C1NC(=O)C(c2cn(CCCO)c3ncccc23)=C1c1cnccn1` the residual activity was 91%.
For `CC(C)[C@H](CO)Nc1nc(Nc2cc(N)cc(Cl)c2)c2ncn(C(C)C)c2n1`, the residual activity was 84%.
`COc1cc2ncnc(Nc3cccc(Cl)c3)c2cc1OC` showed a residual activity of 101%.
`NC(=O)c1ccc(-c2nc(-c3ccc4c(c3)OCCO4)c(-c3ccccn3)[nH]2)cc1` gave a residual activity of 117%.
Work on `COc1ccc2c(c1)c(C1=C(c3c[nH]c4ccccc34)C(=O)NC1=O)cn2CCCN(C)C` yielded a residual activity of 72%.
For `CCOc1nc(NC(=O)Cc2cc(OC)ccc2OC)cc(N)c1C#N`, the residual activity was 100%.
For `Nc1ncnc2[nH]nc(Nc3ccc(F)cc3)c12`, the residual activity was 91%.
`O=C(CCCc1ccc(-c2ccccc2F)cc1)Nc1ccc(O)cc1` was tested, and the residual activity was 99%.
Work on `O=C1Nc2ccccc2/C1=C\c1c(Cl)[nH]c2ccccc12` yielded a residual activity of 119%.
In the case of `CCCC(=O)Oc1ccc2[nH]c(C(=O)c3cc4ccccc4[nH]3)cc2c1`, the residual activity is reported as 97%.
Work on `N#C/C(=C1/Nc2ccccc2S1)c1ccnc(NCCc2cccnc2)n1` yielded a residual activity of 100%.
`CSc1nc(-c2ccc(F)cc2)c(-c2ccnc(NC(C)c3ccccc3)c2)[nH]1` (configuration not stated) gave a residual activity of 87%.
